Screening data deposited in PubChem BioAssay by National Center for Advancing Translational Sciences (NCATS).
This is one part of a sample in which hits are shown more often than they occur.
Shiga toxin inh – Shiga toxin inhibition. Vero cells, Shiga toxin protein synthesis inhibition reporter. inhibition, % at 38.7 µM. 9.2% of 290,000 active; in the data active means inhibition mostly above about 28%, no sharp cut-off; inactive means mostly below about 43%; further: 0% is about no effect
Sm TGR block – inhibitors of Schistosoma mansoni thioredoxin glutathione reductase | purified TGR, DTNB reduction, TNB absorbance 405 nm | AID 485364 | Potency, µM (titrated, usually from 114 µM), for the others: at the top dose activity change, negative = inhibition, usual class: inhibitors | 3% of 360,000 active; further: potency means the concentration at half of the fitted maximal effect; on the % scale 0 is the no-effect control and ±100 the full control effect; nearly all actives have a fitted effect of over 60% in size
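TGR 20 nM + NADPH 100 uM (dispensed conc.), cpd preinc 15 min RT; start with NADPH (500 uM addition) then DTNB (15 mM addition). Kinetic TNB absorbance, 405 nm filter. Four-parameter Hill fit across titration.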
FBPA Giardia inh – inhibitors of Giardia lamblia fructose-1,6-bisphosphate aldolase; AID 2451; purified Giardia FBPA; 0.71% of 290,000 active; Potency, µM (doses to about 59.6 µM), without a hit: at the top dose activity, negative = inhibition, most hits filed as inhibitors; A8B2U2; further: potency means the concentration at half of the fitted maximal effect; on the % scale 0 is the no-effect control and ±100 the full control effect; nearly all actives have a fitted effect of over 55% in size
Target sequence (A8B2U2 whole entry, looked up): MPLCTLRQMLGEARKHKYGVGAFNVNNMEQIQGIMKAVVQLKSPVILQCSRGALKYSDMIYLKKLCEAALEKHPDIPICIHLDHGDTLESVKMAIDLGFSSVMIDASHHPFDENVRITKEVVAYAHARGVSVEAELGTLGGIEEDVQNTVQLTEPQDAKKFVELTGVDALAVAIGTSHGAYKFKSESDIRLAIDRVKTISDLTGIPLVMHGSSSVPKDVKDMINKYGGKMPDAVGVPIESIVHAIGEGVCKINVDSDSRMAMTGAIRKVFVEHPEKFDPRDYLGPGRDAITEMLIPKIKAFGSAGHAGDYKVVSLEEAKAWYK
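Giardia FBPA (40 nM reagent) was preincubated 10 min at RT with compound (up to 57.5 uM final), then substrate plus GAPDH/TPI/NAD/arsenate coupling system with diaphorase/resazurin was added; resorufin fluorescence (525/598 nm) was read after 20 min.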
LmPK inhibitor – blocks Leishmania mexicana pyruvate kinase activity; 0.37% of 290,000 active; Q27686; purified LmPK, Kinase-Glo ATP luminescence, 1 h; Potency, µM (top dose mostly 57.5 µM), without a hit: at the top dose activity change, negative = inhibition, usual class: inhibitors; further: potency means the concentration at half of the fitted maximal effect; on the % scale 0 is the no-effect control and ±100 the full control effect
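Kinase-Glo luminescence read after 1 h RT reaction of 0.1 nM LmPK with 0.5 mM PEP and 0.1 mM ADP. Activity scaled between uninhibited and enzyme-free controls.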
Tb PYK inh – inhibitors of Trypanosoma brucei pyruvate kinase; 0.12% of 410,000 active; Potency, µM (doses to about 76.8 µM), for inactives: top-dose activity, negative = inhibition, hits mostly inhibitors; AID 624173; TbPYK enzyme, Kinase-Glo Plus ATP luminescence, 45 min; further: potency means the concentration at half of the fitted maximal effect; on the % scale 0 is the no-effect control and ±100 the full control effect; nearly all actives have a fitted effect of over 50% in size
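Quantitative HTS: titrated library compounds versus trypanosomal pyruvate kinase in TEA buffer (pH 7.2) containing KCl, MgCl2, BSA and Tween-20. Reactions were initiated with ADP, 130 uM final. Kinase-Glo Plus luminescence was read after 45 min at RT.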
Cycloheximide cs – counter-screen hit for Shiga toxin inhibitors, cycloheximide | AID 2314 | 12% of 300,000 active | cell reporter, cycloheximide protein synthesis inhibition counterscreen | max response, %; in the data active means max response mostly above about 13%, no sharp cut-off; inactive means mostly below about 14%; further: read at 38.3 µM for the half of the compounds with a filed dose; 0% is about no effect
* hit, by the source's call; [ ] = remark or other dose. Unless noted, the call rests on the fitted dose curve; in most records, active means well fitted curve in the direction sought with a large enough effect; inconclusive means small, poorly fitted or top-dose-only effect, or another doubt; inactive means no such curve, though single readings can be large; an effect the other way counts as inactive or inconclusive.

How did O=C(NNc1nc2cc3c(cc2s1)OCCO3)c1ccccc1 do in these assays?
Shiga toxin inh: 146*; Sm TGR block: 4%; FBPA Giardia inh: 10%; LmPK inhibitor: 1%; Tb PYK inh: -12%; Cycloheximide cs: 36*

What do the screens show for `O=C(CN1C(=O)CC(c2ccco2)Sc2ccccc21)Nc1ccc(OC(F)(F)F)cc1` (centres undefined)?
Sm TGR block: -7%; Tb PYK inh: -6%

What do the screens show for `Cc1ccc(NC(=O)c2ccc3c(O)c(S(=O)(=O)c4ccccc4)c(=O)[nH]c3c2)cc1Cl`?
Sm TGR block: -10%; Tb PYK inh: -2%

What do the screens show for `CN(c1ccccc1C(=O)NCc1ccccc1Cl)S(=O)(=O)c1ccccc1`?
Sm TGR block: 7%; FBPA Giardia inh: 0%; LmPK inhibitor: 6%; Tb PYK inh: -5%; Cycloheximide cs: 5

What do the screens show for `CCOc1ccc(C(=O)/C=C/c2ccccc2C(F)(F)F)cc1`?
Shiga toxin inh: 22; Sm TGR block: 17%; FBPA Giardia inh: 6%; LmPK inhibitor: -4%; Tb PYK inh: -1%; Cycloheximide cs: 21*

Results for O=[N+]([O-])c1cccc(C=NNc2ccc3ccccc3n2)c1O ?
Tb PYK inh: -8%

How did CNCc1nc2ccccc2[nH]1 do in these assays?
Shiga toxin inh: 7; FBPA Giardia inh: -6%; LmPK inhibitor: 6%; Tb PYK inh: 2%; Cycloheximide cs: 0

How did COc1cccc(C2C=C(c3ccc(C)cc3)Nc3c(C(=O)Nc4ccc(F)cc4)cnn32)c1OC (centres undefined) do in these assays?
Sm TGR block: 1%; Tb PYK inh: -2%

Results for CC1(C)Cc2nc3sc4c(=O)[nH]cnc4c3cc2CS1 ?
Shiga toxin inh: 15; Sm TGR block: 10%; FBPA Giardia inh: 4%; LmPK inhibitor: -11%; Tb PYK inh: -2%; Cycloheximide cs: 10*

Results for COc1ccc(C2=CC(c3c(C)nn(-c4ccccc4)c3Cl)n3nnnc3N2)cc1OC (centres undefined) ?
Shiga toxin inh: -11; Sm TGR block: 18µM*; FBPA Giardia inh: -21%; LmPK inhibitor: 1%; Tb PYK inh: -7%; Cycloheximide cs: -5

How did Cc1cccc(NC(=O)c2cc(-c3ccc4c(c3)OCCO4)on2)c1 do in these assays?
Sm TGR block: 2%; Tb PYK inh: -9%

What do the screens show for `NC(=O)c1ccc(-n2nc(C(F)(F)F)c3c2CCCC3)cc1`?
Shiga toxin inh: 29; Sm TGR block: -7%; FBPA Giardia inh: 9%; LmPK inhibitor: -2%; Tb PYK inh: -6%; Cycloheximide cs: 19*

What do the screens show for `Cn1cnc(C(=O)N2CCN(c3ccccc3)CC2)c1C(=O)N1CCN(c2ccccc2)CC1`?
Sm TGR block: 20µM*; Tb PYK inh: -10%

How did COc1ccc(C(=O)N2CCC3(CC2)CN(c2ccc(-c4ccccc4)cc2)C3)cc1 do in these assays?
FBPA Giardia inh: 1%; Tb PYK inh: 0%

What do the screens show for `S=C(NCc1ccccn1)Nc1ccccc1`?
Shiga toxin inh: 10; Sm TGR block: -1%; FBPA Giardia inh: 0%; LmPK inhibitor: -6%; Tb PYK inh: -10%; Cycloheximide cs: 7

What do the screens show for `COc1ccc(/C=C/C(=O)O)cc1`?
Shiga toxin inh: 21; FBPA Giardia inh: 7%; Tb PYK inh: -6%; Cycloheximide cs: 5

What do the screens show for `CCOC(=O)N1CC=C2C(C#N)=C(N)C(C#N)(C#N)[C@H](c3cccs3)C2C1` (some centres undefined)?
Shiga toxin inh: -12; Sm TGR block: -22%; FBPA Giardia inh: -10%; LmPK inhibitor: 4%; Tb PYK inh: -2%; Cycloheximide cs: -1

How did CC(Oc1ccccc1)C(=O)Nc1nc2ccc(S(N)(=O)=O)cc2s1 (centres undefined) do in these assays?
Sm TGR block: -10%; Tb PYK inh: -6%

Results for Cc1nn(-c2ccc(N3CCCC3)nn2)c(C)c1CCC(=O)N1CCN(c2ccccc2F)CC1 ?
Sm TGR block: 3%; Tb PYK inh: -2%

What do the screens show for `CC1=C(C(=O)N2CCCCCC2)CC(CC(=O)NC2CCCCC2)C(=O)N1Cc1ccc(C(C)(C)C)cc1` (centres undefined)?
Tb PYK inh: 7%

What do the screens show for `O=[N+]([O-])c1cccc(Nc2c([N+](=O)[O-])ccc3nonc23)c1`?
Shiga toxin inh: -12; Sm TGR block: -2%; FBPA Giardia inh: -1%; LmPK inhibitor: -3%; Tb PYK inh: -1%; Cycloheximide cs: -3

What do the screens show for `COc1ccc(NC(=O)Nc2ccccc2SC)c(OC)c1`?
Shiga toxin inh: 29; FBPA Giardia inh: -2%; LmPK inhibitor: -1%; Tb PYK inh: -11%; Cycloheximide cs: -1

Results for O=C(CCC1CCCN(C(=O)CCN2CCCCC2=O)C1)NCc1ccccc1F (centres undefined) ?
Shiga toxin inh: -11; Sm TGR block: 3%[57.1 µM]; FBPA Giardia inh: -2%; LmPK inhibitor: -14%; Tb PYK inh: 0%; Cycloheximide cs: 14*

How did c1ccc(Nc2nc(-c3ccccn3)cs2)cc1 do in these assays?
Shiga toxin inh: 108*; Sm TGR block: 0%; FBPA Giardia inh: 19%; LmPK inhibitor: -10%; Tb PYK inh: 1%; Cycloheximide cs: 41*

How did O=C(NCc1cccs1)C(=O)c1c[nH]c2ccccc12 do in these assays?
Shiga toxin inh: 90; Sm TGR block: -13%; FBPA Giardia inh: 1%; LmPK inhibitor: -1%[11.5 µM]; Tb PYK inh: 2%; Cycloheximide cs: 33*

Results for CC(C)c1ccc(/C=N/n2c(COc3ccccc3)n[nH]c2=S)cc1 ?
Shiga toxin inh: -13; Sm TGR block: 0%; FBPA Giardia inh: 23%; LmPK inhibitor: -1%; Tb PYK inh: -23%; Cycloheximide cs: 3

What do the screens show for `N/C(=N\OC(=O)c1cccc2ccccc12)c1ccccn1`?
Shiga toxin inh: 95*; Sm TGR block: 5%; FBPA Giardia inh: -3%; LmPK inhibitor: -20%; Tb PYK inh: -9%; Cycloheximide cs: 57*

How did CCOC(=O)c1sc(SC)c2c1CCC/C2=N/OC do in these assays?
Shiga toxin inh: -3; Sm TGR block: 2%; FBPA Giardia inh: 8%; LmPK inhibitor: 1%; Tb PYK inh: -2%; Cycloheximide cs: -2

How did Nc1ccc(O)c(C(=O)O)c1 do in these assays?
FBPA Giardia inh: 3.5µM*; Tb PYK inh: -12%

Results for O=C(COc1ccc(Cl)cc1Cl)OCC(=O)N1CCCc2ccccc21 ?
Shiga toxin inh: -11; Sm TGR block: -1%; FBPA Giardia inh: -2%; LmPK inhibitor: 1%; Tb PYK inh: 5%; Cycloheximide cs: -3

What do the screens show for `Cc1ccc2cccc(OCC(=O)N3CCc4ccccc43)c2n1`?
Shiga toxin inh: -3; Sm TGR block: -3%; FBPA Giardia inh: -1%; LmPK inhibitor: 0%; Tb PYK inh: 8%; Cycloheximide cs: -2

How did NC(=O)c1c(NC(=O)c2cccs2)sc2c1CCCCCC2 do in these assays?
Shiga toxin inh: 55; Sm TGR block: 0%; FBPA Giardia inh: 1%; LmPK inhibitor: 0%; Tb PYK inh: -7%; Cycloheximide cs: 30*
